Screens from PubChem.
Sampled rows, rich in hits. Any-hit rate of the full collection: about 6.9%.
Beta apoptosis – beta cell apoptosis inhibition | AID 435005 | INS-1E cytokine-induced death, ATP luminescence, 48 h; percent of positive-control rescue, neutral wells zero | hit rate 0.8% among 300,000 | protection from apoptosis, % (test concentration not listed);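 active means Every replicate reaches about 75%, or at least half do and their mean reaches it too, limit read from the data; inconclusive means At least half of replicates reach the limit but their mean does not; inactive means Under half of replicates reach the limit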;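 further: 0% = cytokine-treated negative control wells and 100% = positive control rescue; higher means more ATP so stronger rescue from cytokine killing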
Mdm2 MdmX PPI – human Mdm2/MdmX binding inhibition; O15151+Q00987; SaOS-2 split-luciferase Mdm2/MdmX complementation, luminescence; hit rate 3% among 330,000; inhibition, % at 8 µM;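 active means inhibition of at least 50% at 8 µM in the primary screen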
Target sequence (O15151 whole entry, looked up): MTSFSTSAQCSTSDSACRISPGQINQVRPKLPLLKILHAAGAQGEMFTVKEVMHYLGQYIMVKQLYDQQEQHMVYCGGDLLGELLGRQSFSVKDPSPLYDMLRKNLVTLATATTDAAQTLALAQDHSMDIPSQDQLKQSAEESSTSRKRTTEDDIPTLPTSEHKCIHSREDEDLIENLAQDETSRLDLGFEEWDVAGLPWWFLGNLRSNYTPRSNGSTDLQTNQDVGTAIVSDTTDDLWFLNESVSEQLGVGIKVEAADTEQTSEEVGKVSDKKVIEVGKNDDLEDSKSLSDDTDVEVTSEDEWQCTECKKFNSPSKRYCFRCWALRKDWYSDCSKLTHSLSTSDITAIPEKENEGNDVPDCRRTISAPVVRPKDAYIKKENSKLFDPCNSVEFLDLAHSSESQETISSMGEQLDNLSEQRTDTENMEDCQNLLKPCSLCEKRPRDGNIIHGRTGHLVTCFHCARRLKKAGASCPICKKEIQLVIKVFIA
Target sequence (Q00987 whole entry, looked up): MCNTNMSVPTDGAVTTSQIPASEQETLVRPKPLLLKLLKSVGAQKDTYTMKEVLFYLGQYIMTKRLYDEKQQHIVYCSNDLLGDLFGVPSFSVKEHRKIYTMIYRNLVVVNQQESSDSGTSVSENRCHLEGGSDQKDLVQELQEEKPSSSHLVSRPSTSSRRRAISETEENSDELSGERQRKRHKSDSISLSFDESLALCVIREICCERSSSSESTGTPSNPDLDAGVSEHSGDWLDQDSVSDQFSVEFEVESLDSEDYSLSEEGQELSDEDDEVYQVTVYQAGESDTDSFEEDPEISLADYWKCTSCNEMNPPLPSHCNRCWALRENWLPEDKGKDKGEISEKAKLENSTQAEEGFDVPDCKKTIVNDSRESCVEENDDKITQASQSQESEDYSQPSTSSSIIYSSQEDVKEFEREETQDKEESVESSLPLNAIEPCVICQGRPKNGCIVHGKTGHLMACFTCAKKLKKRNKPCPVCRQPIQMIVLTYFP
GRIN3A LBD mod – NR3A (human) ligand-binding domain modulation; NR3A LBD differential scanning fluorimetry, Tm shift; 0% = protein alone, 100% = glycine-bound protein; Tm shift relative to glycine control, % at 25 µM; hit rate 2.5% among 340,000; AID 1259313;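 active means melting temperature shift of at least 10% of the positive control shift, at one fixed dose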
MPTP block – blocks calcium-induced mitochondrial swelling. AID 602449. isolated mouse mitochondria, Ca2+ swelling absorbance, 30 min. inhibition, % at 10 µM. hit rate 1.4% among 360,000;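 active means inhibition of 50% or more, scaled per plate between neutral and stimulator controls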;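 further: 0% = DMSO wells given calcium and 100% = 1 mM EGTA wells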
SKKanGAS inh – SKKanGAS growth inhibition; S. pyogenes SKKanGAS, kanamycin growth, BacTiter-Glo, 6 h; inhibition, % at 7.5 µM; AID 1662; hit rate 1.3% among 300,000;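 active means mean replicate score, as percent of positive control median, at least 50; inconclusive means mean below 50 but one replicate at or above 50; inactive means mean and every replicate below 50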;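 further: strain carries kanamycin resistance gene driven by streptokinase promoter and grows in 40 µg/ml kanamycin; loss of luminescence reflects streptokinase promoter inhibition or plain growth inhibition; 0% = median of DMSO wells and 100% = positive control at its reference dose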
CSC inhib – cancer stem cell inhibition. cancer stem cell-like cells viability, luminescence. hit rate 1.1% among 300,000. AID 2717. inhibition, % at 7.5 µM; in the data active means inhibition above about 75%; inconclusive means no clear call, values can overlap the other calls; tested in HMLE shEcad cells
Rh123 counter – mitochondrial membrane potential, counter-screen. shares compounds with MPTP block. isolated mitochondria, Rhodamine 123 fluorescence. inhibition, % at 10 µM. hit rate 78% among 5,000. AID 624504; in the data active means inhibition above about 22%;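 further: 0% = DMSO vehicle and 100% = positive control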
MPTP swell DR – MPTP inhibition, dose response swelling confirmation | isolated mitochondria swelling, absorbance | IC50, µM | shares compounds with MPTP block | hit rate 58% among 780; in the data active means IC50 below about 20 µM
MPTP counter DR – active in counter-screen for permeability transition pore inhibitors | isolated mitochondria counterscreen, fluorescence read-out | shares compounds with MPTP block | IC50, µM | AID 651564 | hit rate 49% among 780; in the data active means IC50 below about 80 µM
* marks the source's active call; other numbers are inactive results; i = inactive; ? = inconclusive; . = no result given; + = active, no number; ! = a repeat was not active.

SMILES	Beta apoptosis	Mdm2 MdmX PPI	GRIN3A LBD mod	MPTP block	SKKanGAS inh	CSC inhib	Rh123 counter	others
COc1ccc(CC(=O)Nc2cccc(C(=O)Nc3ccccc3C(=O)O)c2)cc1OC	-10	20	-6	0	11	-7	.
COc1ccccc1CNC(=O)CN(C)CC(=O)Nc1ccc(F)c(F)c1F	2	18	1	1	.	-14	.
Cc1cc(F)ccc1S(=O)(=O)Nc1ccccc1C(=O)Nc1ccccc1N1CCOCC1	12	-4	2	78*	6	25	89*
Cc1[nH]c2ccccc2c1/C=C(\C#N)S(=O)(=O)c1ccccc1	-11	-7	5	72*	5	4	61*
O=C(Nc1ccc(Cl)c(Cl)c1)Nc1ccccc1O	6	-221	466*	98*	14	93*	64*
COc1ccccc1OCC#CCNC1CCCCC1C (centres undefined)	-3	3	-2	-3	-13	6	.
O=C(NCc1ccccc1)c1ccc2c(=O)[nH]c3c(C(=O)NCC4CCCO4)sc(=S)n3c2c1 (centres undefined)	-6	7	4	1	36	15	.
CCC1SC(=NC(=O)c2ccc(Cl)c(Cl)c2)NC1=O (centres undefined)	0	-4	-1	76*	19	4	100*
O=C(COc1cc2oc(=O)c3c(c2cc1Cl)CCC3)NCc1ccccn1	-1	10	-2	-2	2	11	.
CCN(CC(=O)Nc1ccc(NC(C)=O)cc1)C(=O)/C=C/c1ccc(S(=O)(=O)N2CCCCCC2)cc1	-4	17	-6	1	0	1	.
CCc1nc2c(OCCn3cccc3)cccn2c1N(C=O)Cc1ccccc1	.	.	.	-1	.	.	.
O=C(CCNc1ccc(Cc2ccncc2)cc1)c1ccc([N+](=O)[O-])cc1	-2	24	-6	75*	0	21	68*
COc1ccc(CCNCC(O)COc2cccc(Br)c2)cc1 (centres undefined)	1	-11	-1	60*	-7	50	-6	MPTP swell DR=5.1*;MPTP counter DR=47*
COC(=O)Cc1cc(=O)n2[nH]c(C)cc2n1	-2	15	-2	+	-1	0	2	MPTP swell DR=>100;MPTP counter DR=>80
CCN(CC)C(=O)/C=C/c1ccc(OC)c(S(=O)(=O)N2CCCCC2)c1	-5	20	-2	1	-15	-5	.
CCOC(=O)CNNC(=O)Nc1ccc(Cl)c(Cl)c1	.	-5	-1	69*	1	.	65*
COc1cc(-c2nc(CN3CCN(c4ncccn4)CC3)c(C)o2)ccc1F	10	19	0	0	-7	6	.
CC(=O)NC(Cc1ccccc1F)C(=O)NC1CCN(C(=O)NCc2ccccc2)CC1 (centres undefined)	-3	15	-2	4	0	-1	.
CCOC(=O)c1sc(NC(=O)Nc2ccc(Cl)cc2)nc1C	27	-62	28*	97*	15	36	67*
COCCC1CCCCN1C(=O)c1cc(COc2ccc(-n3cncn3)cc2)on1 (centres undefined)	87*	24	1	92*	-3	-13	100*
C=CCN=c1scc(-c2ccc3c(c2)NC(=O)CO3)n1/N=C(\C)c1ccccn1	.	.	-12	95*	.	.	62*
Cc1cc(Cl)n2c(nc3cc(F)c(F)cc32)c1C#N	.	.	-2	95*	1	.	91*
Cc1ccc(C)c(NC(=O)CN(C)C(=O)c2cccc(S(=O)(=O)N3CCCC3)c2)c1	.	-9	-2	0	.	.	.
N#C/C(=C\Nc1ccccc1O)c1nc2ccccc2o1	8	.	27*	77*	9	49	78*
Oc1cccc2c(NC(=S)Nc3ccc(SC(F)F)cc3)cccc12	-3	38	25*	88*	10	-14	88*
SMILES	Beta apoptosis	Mdm2 MdmX PPI	GRIN3A LBD mod	MPTP block	SKKanGAS inh	CSC inhib	Rh123 counter	others
COc1ccc(NC(=O)C2Cc3c(-c4cccc(F)c4)ccnc3O2)cc1OC (centres undefined)	.	.	.	68*	.	.	65*
CC(C)CC1=NN2C(=N)/C(=C\c3coc4ccccc4c3=O)C(=O)N=C2S1	.	.	-2	86*	14	.	82*
COc1ccc(CCNc2ncnc3sccc23)cc1OC	111*	26	2	95*	1	2	80*
Cn1c(SCC(=O)c2ccc3c(c2)NC(=O)CO3)nc2ccccc21	-4	14	-1	-3	10	8	.
CC(C)[C@H](NC(=O)c1ccc(Cl)c([N+](=O)[O-])c1)C(=O)NCc1ccc(Cl)cc1Cl	-4	-8	1	86*	1	0	93*
COc1ccc(C(=O)NCc2csc(C)n2)cc1OC1CCN(C(C)=O)CC1	-2	28	2	-1	-3	-4	.
Oc1ccc(Br)cc1-c1cc(-c2ccccc2F)[nH]n1	8	24	10	63*	14	41	58*
COCCN(Cc1cc2cc(C)c(C)cc2nc1Cl)C(=O)N1CCOCC1	-7	22	1	-2	4	-10	.
CC(=O)NC(NC(=S)Nc1ccc(N=Nc2ccccc2)cc1)C(Cl)(Cl)Cl (centres undefined)	32	28	13*	94*	?	63	62*
CCCCCCCCNc1ncnc2ccccc12	101*	15	-40	103*	-2	43	87*
CCc1ccc(NC(=O)c2ccc(F)c(S(=O)(=O)N(CC)c3ccccc3)c2)cc1	.	4	2	62*	10	.	76*
Cc1ccc(-n2c(C)cc(/C=C3/C(=N)N4C(c5ccccc5)=CSC4=NC3=O)c2C)cc1	0	14	-5	3	15	4	.
C=CCNC(=S)N/N=C/c1ccc(-c2ccc(Cl)cc2Cl)o1	22	7	5	10	18	39	.
NNC(=S)Nc1ccc(S(=O)(=O)N2CCCCC2)cc1	-1	13	-5	0	-1	11	.
O=C(CCS(=O)(=O)c1ccccc1)Nc1ccc(-c2nc3ccccc3s2)cc1	9	-191	4	14	.	-15	.
CCOC(=O)c1ccc(NC(=O)C2(N3C(=O)c4ccccc4C3=O)CCCC2)cc1	.	.	-9	0	.	.	.
CCc1nc(NCCN)c(C#N)c2c1CSC(C)(C)C2	.	13	0	80*	-6	-4	-10	MPTP swell DR=17*;MPTP counter DR=>80
CN(C)CC/C=C1/c2ccccc2Sc2ccc(Cl)cc21	6	43	-1	95*!	4	3	-8
CCC1CCc2sc(C(=O)NC3CCN(Cc4ccccc4)CC3)cc2C1 (centres undefined)	4	37	2	76*	-13	34	-5	MPTP swell DR=11*;MPTP counter DR=27*
Cc1ccccc1NC(=O)CCCNC(=O)c1ccc(Cl)cc1	-5	-32	1	-1	-14	-6	.
